# Experimental data published in ChEMBL document CHEMBL3988442, “University of Dundee, Small-Polar-MMV Screening Library” (2021).
# Among all 48,000 compounds or so, about 13,000 (27%) showed an effect of 50% or more. This is one part of the list.
# System: Wolbachia pipientis
# Assay: Anti-Wolbachia Cell-Based Screen
# Format: functional
# Parameters: scale not given: in the data most compounds retested in dose-response had high values
# Settings: 5 µM
row,SMILES,Percent Effect [%]
1,CSCC(C)(O)CNC(=O)Nc1ccc(C)cc1Br (stereo not drawn),7.748
2,CC(C)[C@@H]1CN(C(=O)NCc2ccco2)C[C@H]1NS(=O)(=O)N(C)C,8.904
3,CS(=O)(=O)N1CCC(N2CCCC2c2ccccn2)CC1 (stereo not drawn),-15.97
4,CS(=O)(=O)N1Cc2ccccc2CC2(CCN(Cc3ccccn3)C2)C1 (stereo not drawn),113.9
5,CCN(Cc1cc(Cl)ccc1OC)Cc1cc(C)nn1C,-10.03
6,CC(C)c1cc(C(=O)N2CCC3(CC2)c2ccccc2[C@@H](N)[C@@H]3O)cs1,119.3
7,O=C(c1coc(COc2cccc3cnccc23)n1)N1CCCCCC1,5.374
8,CCN(Cc1ccc2c(c1)OCCO2)C(=O)NCc1cc[nH]n1,-1.226
9,O=C1CC(c2cccs2)c2snc(C(=O)O)c2N1 (stereo not drawn),12.4
10,Cl.c1cc(CNCc2cccc3c2OCCCO3)cc(Cn2cncn2)c1,92.05
11,CC(=O)N1CCc2c(nc(N(C)C)nc2NCCc2cccs2)C1,30.52
12,CN1CC(NC(=O)CCOc2cccc(Cl)c2)CC1=O (stereo not drawn),-1.154
13,CCOc1ccc(SCCNS(=O)(=O)CC)cc1,37.47
14,O=C(NCC1(N2CCOCC2)CCSC1)Nc1cn[nH]c1 (stereo not drawn),6.407
15,N#CCC(=O)NCc1nnc2n1CCN(Cc1ccco1)C2,-13.02
16,CCc1nc(NCC(=O)N2CCOCC2)c2c(n1)c(C)nn2CC,7.048
17,Cc1cc(C(=O)N[C@H](C)c2onc(C)c2C(=O)O)c(C)o1.Cl,-8.572
18,COc1cccc(-c2cc(NCc3nccn3C)n(C)n2)c1,-16.42
19,COCC(=O)N1CCc2[nH]nc(-c3ccc4c(c3)OCO4)c2C1,-8.415
20,COc1ccc(NC(=O)CCC2CCCN(S(=O)(=O)C3CC3)C2)c(C)c1 (stereo not drawn),-10.5
21,Cc1cnn(CCNCC(=O)NCCOc2ccccc2)c1,-6.94
22,CCS(=O)(=O)Nc1cnn(Cc2cccc(C)c2)c1,89.42
23,COc1ccc(CC(=O)N2CCC[C@@H](N)[C@@H]2c2ccccc2F)cc1.Cl,65.32
24,COc1cccc(-c2noc(CN3CCOCC3C)n2)c1 (stereo not drawn),120.5

row,SMILES,Percent Effect [%]
1,Cc1cc(C2CCCN2C(=O)NCc2cccnc2N(C)C)on1 (stereo not drawn),-7.167
2,CN(C)CCN1CCC2(CCN(C(=O)c3cccnc3)CC2)C1=O,114
3,Cc1cc(NC(=O)NCC2CCOC2)no1 (stereo not drawn),-3.66
4,O=C(O)c1ccnc(-c2ccnc(NCCc3cscn3)n2)c1,6.299
5,O=C(c1ccccc1-n1cccn1)N1CCC(Nc2cccnn2)CC1,157.4
6,CN(C)c1cccc(C(=O)Nc2cnn(CC(N)=O)c2)c1,-9.995
7,CCc1cccc(N2CCC(NC(=O)c3cc[nH]n3)CC2)c1,15.39
8,CC(=O)N1CC(=O)N(c2ccccc2)CC12CCN(Cc1ccoc1)C2.O=C(O)C(F)(F)F (stereo not drawn),103.1
9,CN(C)c1ncc(C(=O)N2C[C@H]3C[C@H](Oc4ccccc4)C[C@H]3C2)cn1,125.1
10,CCn1cc(NC(=O)NC2CCCc3c2cnn3CCO)cn1 (stereo not drawn),0.905
11,CN1CCCC(c2cncc(C(=O)NCc3ccccc3Cl)n2)C1.O=CO (stereo not drawn),120.9
12,CC(C)Nc1nc2c(c(NC3CC3)n1)CN(C(=O)c1ccncc1)CC2,1.63
13,CN(C)CCn1c([C@@H]2CCCO2)cc2cccnc21.Cl,90.46
14,CCC(=O)N1CCC2(CC1)CN(C(C)=O)c1ccc(C)cc12,1.312
15,CN(CC1CCCC1)C(=O)c1cn(C)nc1-c1cccnc1,-17.59
16,CCN1CC(O)CN(C(=O)c2cccc(C(F)(F)F)c2)CC1=O (stereo not drawn),106.7
17,CN(Cc1ccsc1)C(=O)COC(=O)c1cc(Cl)c[nH]1,107.8
18,COc1ncccc1CNC1CCc2c(ccc(=O)n2C)C1.O=C(O)C(F)(F)F.O=C(O)C(F)(F)F (stereo not drawn),100.1
19,Cn1ccnc1CN1CCC2(CC1)CN(Cc1ccccc1)C(=O)CO2.O=C(O)C(F)(F)F,-7.87
20,Cc1ccc(N(C)S(=O)(=O)c2cc(C(=O)O)cs2)c(C)c1,115
21,CCCc1nc(C)c(C(=O)NC2CCN(CC(N)=O)CC2)s1,7.483
22,CCOc1cc(NC(=O)C2CC(=O)N(c3cccc(OC)c3)C2)ncn1 (stereo not drawn),-2.704
23,CNC(=O)[C@H]1CC[C@@H]2[C@@H](CCN2c2ncccn2)O1,0.107
24,COc1cccc(C(O)CN2CCN(C(=O)c3ccsc3)CC2)c1 (stereo not drawn),4.323

row,SMILES,Percent Effect [%]
1,c1coc(-c2nnc([C@H]3CCN(Cc4ccc5c(c4)OCO5)C3)o2)c1,-14.45
2,Cc1nc(CN(C)C(=O)c2cccc(CC3CCNCC3)c2)no1,-18.2
3,Cc1nn(C)c(C)c1NC(=O)CN1CCc2c(nc(C(C)C)n2C)C1,-19.45
4,CCCc1c(C(=O)N2CCN(c3cnccn3)CC2)cnn1C,10.15
5,CCc1nc(CC(=O)Nc2cnn(CC3CCCO3)c2)cs1 (stereo not drawn),-8.649
6,COc1ccc(CCN2CCOC(Cn3nc(C)nc3C)C2)cc1 (stereo not drawn),6.569
7,N#CC(NC(=O)c1cccc2c1OCCO2)c1ccc(F)cc1F (stereo not drawn),-4.984
8,CCS(=O)(=O)c1ccc(N2CCC(NC(=O)c3ccccn3)CC2)cc1,1.284
9,CCNc1ncc(C(=O)NC2COC3(CCCC3)C2)cn1 (stereo not drawn),-5.692
10,CN(Cc1ccc2c(c1)OCCO2)C(=O)Cn1ccccc1=O,-2.106
11,NC(=O)c1cc(NC(=O)N2CCCCCC2)ccc1F,-15.41
12,Cc1ncnc2c1CCN(c1ccccn1)CC2.O=C(O)C(F)(F)F,-1.048
13,CCN(C(=O)NCc1ccc(C)cc1OC)C(C)c1cccnc1 (stereo not drawn),2.223
14,CC(=O)Nc1nc(C(=O)N2CCCC(c3cc(C)[nH]n3)C2)cs1 (stereo not drawn),-0.9316
15,Cc1ccc(CCCC(=O)N2CCC(=O)Nc3cccnc32)s1,9.523
16,CC(C)S(=O)(=O)C(C)C(=O)NCc1ccccc1OCc1ccccc1 (stereo not drawn),96.24
17,COc1ccc(C)cc1CN1CCCC1c1noc(C2CC2)n1 (stereo not drawn),18.68
18,O=C(O)C(F)(F)F.O=C(c1ccccc1F)N1C[C@H]2CCC[C@@]2(COCc2ccncc2)C1,-1.474
19,COc1cccc(-c2noc(-c3ccc(NCC(C)C)nc3)n2)c1OC,-21.63
20,CC(C)[C@H](N)C(=O)N1CCSc2ccccc2C1.Cl,101.9
21,COc1ccc(C(N)=O)cc1NCc1noc(-c2ccsc2)n1,0.901
22,COc1cccc(OCC2CCCN(C(=O)CCCn3cccn3)C2)c1 (stereo not drawn),-37.97
23,CCc1oc(C(=O)NCCc2cc(O)nc(C)n2)cc1CN1CCCC1,-0.3531
24,CC(C)C(NC(=O)c1ccc(=O)[nH]c1)c1nnc2n1CCNCC2 (stereo not drawn),5.765

row,SMILES,Percent Effect [%]
1,c1cnnc(N2CCCC(NCc3ccc(-n4cccn4)cc3)C2)c1 (stereo not drawn),-2.089
2,CC(=O)Nc1nc(CN2CCOC(Cn3cccn3)C2)cs1 (stereo not drawn),107.9
3,CCNC(=O)COc1ccc(C(=O)NC(C)CCc2ccco2)cc1 (stereo not drawn),6.867
4,Cc1noc([C@@]23CCO[C@@H]2CCN(C(=O)CN(C)C)C3)n1,5.284
5,CCC(C)CNC(=O)[C@@H]1CCCN1c1nccc(Nc2ccccc2)n1 (stereo partly drawn),83.24
6,Cc1ccccc1CN1CCC(CNC(=O)Cn2cncn2)CC1,9.92
7,CCc1cnc(CN(C)C2CCN(CCn3cc(C#N)cn3)C2)o1 (stereo not drawn),85.15
8,CN(C)CC1CSCCCN1C(=O)c1ccsc1 (stereo not drawn),106.6
9,Cc1cccc(CN2CC[C@@H]3O[C@@H](C(=O)N4CCN(C)CC4)C[C@@H]32)c1,93.61
10,CCOc1ccc(NC2CCN(C)C2=O)cn1 (stereo not drawn),-24.45
11,CCN(CC1CCCO1)S(=O)(=O)N1CCCCCC1 (stereo not drawn),99.13
12,Cc1cc(N2CCC(NCCOc3ccccc3)CC2)nc(C)n1,2.138
13,OC1CCN(c2ccc(CNc3nc4ccccc4o3)cc2F)CC1,-1.066
14,Fc1cnc(N2CC[C@@H](N3CCOCC3)[C@@H]2Cc2ccccc2)nc1,-1.587
15,CN(C)C(=O)COC1COC2(CCN(c3ncccn3)CC2)C1 (stereo not drawn),5.74
16,CC(C)c1csc(C2CCCN(C(=O)Cn3ccccc3=O)C2)n1 (stereo not drawn),-10.1
17,CC(=O)N1CCC(NC(=O)c2cc(Cl)ccc2-n2cnnn2)CC1,22.58
18,CC(O)CN(C)S(=O)(=O)c1ccc(C#N)cc1F (stereo not drawn),-5.528
19,Cc1nn(C)c(Cl)c1C1CCCN1C(=O)c1cnc[nH]1 (stereo not drawn),106.1
20,Fc1ccc(-c2ccc(CNC3CCc4ncnn4C3)o2)cc1 (stereo not drawn),-0.7899
21,O=C(NCc1ccccn1)[C@@H]1COC[C@H]2CN(c3ncccn3)C[C@H]21.O=C(O)C(F)(F)F.O=C(O)C(F)(F)F,-2.042
